# Experimental data taken from PubChem BioAssay AID651692 (Broad Institute, 2012).
# Results with a measured potency or affinity are listed apart. Activity calls are given as the source filed them.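 The calls were made as follows: active = fitted half-maximal concentration for loss of cell signal no higher than twice the top valid tested concentration; inconclusive = flat curve at 30 to 70% inhibition, or poor fit; inactive = flat within 30%, signal rise, or potency above limit.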
# Experiment: cytotoxicity toward MDA-MB-231 breast cancer cells – cell-based, CellTiter-Glo luminescence, cherry-pick, cytotoxicity control for RAD54 inhibitor project, dose response (AID 651692);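 also: more negative values mean stronger loss of viable cell signal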
# Details: MDA-MB-231 viability, 24 h; series mostly up to 26 µM
row,SMILES,outcome
1,CCN1CCc2c(sc(NC(=O)c3ccc(S(=O)(=O)N4CCOCC4)cc3)c2C(=O)OC)C1,inactive
2,CCN(CC)CCCNC(=O)C1CCN(c2ncnc3c2sc2cccc(F)c23)CC1,inactive
3,O=C(Nc1cccc(Br)c1)c1cc(S(=O)(=O)N2CCOCC2)cs1,inactive
4,Nc1cc2c3c(cccc3c1)C(=O)N(CCN1CCCC1)C2=O,inactive
5,CCN(CC)CCn1c2ccccc2c2nc3ccc([N+](=O)[O-])cc3cc21,inactive
6,CCn1c(=O)c2cc(C(=O)NCCN(C)C)sc2c2ccccc21,inactive
7,COc1ncccc1-c1cc2nc(NCCCN(C)C)n(C)c(=O)c2s1,inactive
8,COc1ccc2nc(C)cc(Nc3ccc(N4CCOCC4)cc3)c2c1,inactive
9,O=C1c2cccc3cccc(c23)C(=O)N1CCCn1ccnc1,inactive
10,COc1ccc(C)c2sc(N(CCN(C)C)C(=O)c3ccc4ccccc4c3)nc12,inactive
11,CN(C)CCNC(=O)c1cccc(-c2cnc3c(NC=O)cc(-c4ccc(F)cc4)cn23)c1,inactive
12,COc1ccc2nc(-c3ccc(N)cc3)[nH]c2c1,inactive
13,COc1ccc2nc(C)cc(Nc3ccc(C)cc3)c2c1,inactive
14,Cc1ccc2nc(C)c3c(c2c1)N(c1ccc(F)cc1)CC3,inactive
15,Cc1c(OCC(=O)NC2CC(C)(C)NC(C)(C)C2)ccc2c1oc(=O)c1ccccc12,inactive
16,Cc1nnc2c(N3CCN(CCO)CC3)nc3ccccc3n12,inactive
17,CC(C)NC1CCC(Nc2ccnc3cc(Cl)ccc23)CC1 (stereo not given),inactive
18,CN(C)CCNC(=O)c1cccc(-c2cnc3c(NC=O)cc(-c4ccc(S(C)(=O)=O)cc4)cn23)c1,inactive
19,c1ccc(-c2nc(NCCCN3CCOCC3)c3ccccc3n2)cc1,inactive
20,c1cncc(Nc2c3ccccc3nc3ccccc23)c1,inactive
